PubChem BioAssay (NCI)
The panel holds about 79,000 compounds, 15% with a hit somewhere; the sample as a whole holds those more often. The source made the active and inactive calls. Cut-off read from the data, not from the text of the source: active = growth inhibition above about 70%; inactive = the rest.

Tests used:
[1] = NCI Yeast Anticancer Drug Screen. Data for the mec2-1 strain (AID 157); conditions: S. cerevisiae mec2-1 strain, stronger effect = higher value
Summary of the method: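 Vehicle-treated cultures served as reference for growth inhibition of compound-exposed mec2-1 yeast.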

[2] = NCI Yeast Anticancer Drug Screen. Data for the rad14 strain (AID 159);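 note: 0% = growth of vehicle-treated control cultures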; conditions: S. cerevisiae rad14 strain growth inhibition, stronger effect = higher value
Summary of the method: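 Inhibition of growth is reported for a repair-deficient yeast mutant following compound treatment, calculated relative to cultures that received vehicle.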

[3] = NCI Yeast Anticancer Drug Screen. Data for the sgs1 mgt1 strain (AID 161);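 note: 0% = growth of cultures given vehicle only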; conditions: S. cerevisiae sgs1 mgt1 strain, stronger effect = higher value
Summary of the method: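 Genetically altered yeast, compound exposure, growth inhibition relative to vehicle.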

[4] = NCI Yeast Anticancer Drug Screen. Data for the CLN2oe strain (AID 163);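 note: 0% = growth of vehicle-only control cultures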; conditions: S. cerevisiae CLN2oe strain, stronger effect = higher value
Summary of the method: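 Inhibition relative to vehicle-treated yeast is reported. Cells: strain with genetic alteration in cell-cycle control, grown with compound.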

[5] = NCI Yeast Anticancer Drug Screen. Data for the cln2 rad14 strain (AID 165);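 note: 0% = growth equal to vehicle treated cultures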; conditions: S. cerevisiae cln2 rad14 strain, stronger effect = higher value
Summary of the method: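 Each compound was tested on cln2 rad14 yeast. Inhibition of growth was calculated against vehicle-exposed controls.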

[6] = NCI Yeast Anticancer Drug Screen. Data for the bub3 strain (AID 167); conditions: S. cerevisiae bub3 mutant strain, stronger effect = higher value
Summary of the method: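 Mutant yeast screening strain plus compound; vehicle-treated cultures serve as the 0% inhibition reference.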

[7] = NCI Yeast Anticancer Drug Screen. Data for the wt2 strain (AID 169); conditions: S. cerevisiae wt2 strain growth inhibition, stronger effect = higher value
Summary of the method: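 Inhibition of yeast growth was determined after compound treatment, normalised to controls receiving only vehicle.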

[8] = NCI Yeast Anticancer Drug Screen. Data for the sgs1 strain (AID 173);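 note: 0% = growth of vehicle-only control cultures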; conditions: S. cerevisiae sgs1 mutant, stronger effect = higher value
Summary of the method: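 Screen format: yeast with repair or checkpoint alterations, compound exposure, growth read relative to vehicle.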

[9] = NCI Yeast Anticancer Drug Screen. Data for the mlh1 rad18 strain (AID 175); conditions: S. cerevisiae mlh1 rad18 strain growth inhibition, stronger effect = higher value
Summary of the method: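 Vehicle-treated cultures served as the reference for growth inhibition in a yeast strain carrying DNA damage repair alterations exposed to each compound.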

[10] = NCI Yeast Anticancer Drug Screen. Data for the rad18 strain (AID 177); conditions: S. cerevisiae rad18 mutant growth inhibition, stronger effect = higher value
Summary of the method: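 Test articles were incubated with altered yeast defective in DNA damage repair. Results are given as inhibition of growth versus vehicle.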

[11] = NCI Yeast Anticancer Drug Screen. Data for the rad52 strain (AID 147);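 note: 0% = growth of vehicle-treated control cultures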; conditions: S. cerevisiae rad52 mutant growth inhibition, stronger effect = higher value
Summary of the method: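 Vehicle-treated cultures served as the reference for growth inhibition of compound-exposed yeast bearing a DNA repair mutation.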

[12] = NCI Yeast Anticancer Drug Screen. Data for the wt1 strain (AID 149);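 note: 0% = growth of vehicle-treated wt1 cultures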; conditions: S. cerevisiae wt1 strain (SPY 50644) growth inhibition, stronger effect = higher value
Summary of the method: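 Each compound is tested on wt1 yeast and the loss of growth versus vehicle gives the inhibition value.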

[13] = NCI Yeast Anticancer Drug Screen. Data for the rad50EPP+ strain (AID 151);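 note: 0% = growth of vehicle-treated control cultures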; conditions: S. cerevisiae rad50 mutant strain, stronger effect = higher value
Summary of the method: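 In this screen, rad50EPP+ yeast were exposed to compounds. Growth inhibition was scored against vehicle-treated controls.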

[14] = NCI Yeast Anticancer Drug Screen. Data for the mgt1 strain (AID 153); conditions: S. cerevisiae mgt1 mutant growth inhibition, stronger effect = higher value
Summary of the method: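 mgt1 strain exposed; growth vs vehicle control recorded as inhibition.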

[15] = NCI Yeast Anticancer Drug Screen. Data for the rad50 strain (AID 155);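 note: 0% = growth of vehicle-only cultures of the same strain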; conditions: S. cerevisiae rad50 strain growth inhibition, stronger effect = higher value
Summary of the method: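 Vehicle-treated cultures provide the reference for the growth inhibition reported for compound-exposed, repair-deficient yeast.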

[16] = NCI Yeast Anticancer Drug Screen. Data for the mlh1 strain (AID 171);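 note: 0% = growth of vehicle-treated control cultures of the same strain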; conditions: S. cerevisiae mlh1 strain growth inhibition, stronger effect = higher value
Summary of the method: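 Vehicle-normalised growth inhibition of a repair- or checkpoint-altered yeast strain following compound treatment.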

[17] = at 5.0 µM (retest, dose inferred, filed as 0.5)
[18] = at 50.0 µM (retest, dose inferred, filed as 5.0)

Measured: growth inhibition

NC1=NS(=O)(=O)N=C(N)C1=Cc1ccc([N+](=O)[O-])o1
inactive: [1]; [17] -20% | [1]; at 11.0 µM -15% | [1]; at 33.0 µM 10% | [1]; [18] 14% | [2]; at 1.2 µM -7% | [2]; at 3.7 µM -8% | [2]; at 11.0 µM -9% | [2]; at 33.0 µM 1% | [3]; [17] -6% | [3]; [18] 43% | [4]; at 1.2 µM 9% | [4]; at 3.7 µM 0% | [4]; at 11.0 µM -11% | [4]; at 33.0 µM 13% | [5]; [17] -16% | [5]; [18] 25% | [6]; at 1.2 µM 8% | [6]; at 3.7 µM -11% | [6]; [17] 5% | [6]; at 11.0 µM -22% | [6]; at 33.0 µM -27% | [6]; [18] 47% | [6]; at 50.0 µM 68.5% | [7]; at 1.2 µM -41% | [7]; at 3.7 µM -34% | [7]; at 11.0 µM -22% | [7]; at 33.0 µM -6% | [8]; at 1.2 µM -15% | [8]; at 3.7 µM -10% | [8]; at 11.0 µM 18% | [8]; at 33.0 µM 45% | [9]; [17] 3% | [10]; at 1.2 µM 11% | [10]; at 3.7 µM 17%
active: [1]; at 50.0 µM 93.8% | [1]; at 100.0 µM 98% | [2]; at 100.0 µM 97% | [3]; at 50.0 µM 92.7% | [4]; at 100.0 µM 99% | [5]; at 50.0 µM 74.7% | [6]; at 100.0 µM 98% | [7]; at 100.0 µM 98% | [8]; at 100.0 µM 98% | [9]; [18] 84% | [9]; at 50.0 µM 88.8% | [10]; at 11.0 µM 71% | [10]; at 33.0 µM 89% | [10]; at 100.0 µM 98%

CCCCCCCCCCCCCC[N+](C)(CC(=O)[O-])Cc1ccccc1 (centres undefined)
inactive: [11]; at 1.2 µM 2% | [11]; at 3.7 µM 23% | [12]; at 1.2 µM -1% | [12]; at 3.7 µM 1% | [12]; at 33.0 µM 54% | [13]; at 1.2 µM 5% | [13]; at 3.7 µM 32% | [14]; at 1.2 µM 2% | [14]; at 3.7 µM 26% | [15]; at 1.2 µM 8% | [15]; at 3.7 µM 50% | [15]; [17] 8% | [1]; at 1.2 µM -2% | [1]; at 3.7 µM 3% | [1]; [17] 32% | [2]; at 1.2 µM 10% | [2]; at 3.7 µM 30% | [3]; [17] 13% | [4]; at 1.2 µM 5% | [4]; at 3.7 µM 19% | [5]; [17] 9% | [6]; at 1.2 µM -1% | [6]; at 3.7 µM 10% | [6]; [17] 2% | [7]; at 1.2 µM -6% | [7]; at 3.7 µM 9% | [7]; at 33.0 µM 60% | [16]; at 1.2 µM 2% | [16]; at 3.7 µM 31% | [9]; [17] 1% | [10]; at 1.2 µM 3% | [10]; at 3.7 µM 23%
active: [11]; at 11.0 µM 99% | [11]; at 33.0 µM 98% | [11]; at 100.0 µM 99% | [12]; at 11.0 µM 99% | [12]; at 100.0 µM 99% | [13]; at 11.0 µM 99% | [13]; at 33.0 µM 99% | [13]; at 100.0 µM 98% | [14]; at 11.0 µM 100% | [14]; at 33.0 µM 99% | [14]; at 100.0 µM 99% | [15]; at 11.0 µM 99% | [15]; at 33.0 µM 99% | [15]; [18] 99% | [15]; at 50.0 µM 98.8% | [15]; at 100.0 µM 99% | [1]; at 11.0 µM 99% | [1]; at 33.0 µM 99% | [1]; [18] 100% | [1]; at 50.0 µM 99.1% | [1]; at 100.0 µM 99% | [2]; at 11.0 µM 100% | [2]; at 33.0 µM 99% | [2]; at 100.0 µM 99% | [3]; [18] 99% | [3]; at 50.0 µM 98.8% | [4]; at 11.0 µM 99% | [4]; at 33.0 µM 99% | [4]; at 100.0 µM 99% | [5]; [18] 99% | [5]; at 50.0 µM 93.8% | [6]; at 11.0 µM 99% | [6]; at 33.0 µM 99% | [6]; [18] 99% | [6]; at 50.0 µM 98.9% | [6]; at 100.0 µM 98% | [7]; at 11.0 µM 100% | [7]; at 100.0 µM 99% | [16]; at 11.0 µM 99% | [16]; at 33.0 µM 99% | [16]; at 100.0 µM 99% | [9]; [18] 99% | [9]; at 50.0 µM 99.1% | [10]; at 11.0 µM 99% | [10]; at 33.0 µM 99% | [10]; at 100.0 µM 99%

COC1=CC(=O)C(C2(OC(C)C)OC(=O)C(Cl)=C2Cl)=CC1=O (centres undefined)
active: [11]; at 11.0 µM 99% | [11]; at 33.0 µM 99% | [11]; at 100.0 µM 99% | [12]; at 11.0 µM 97% | [12]; at 33.0 µM 99% | [12]; at 100.0 µM 99% | [13]; at 11.0 µM 94% | [13]; at 33.0 µM 99% | [13]; at 100.0 µM 99% | [14]; at 11.0 µM 99% | [14]; at 33.0 µM 99% | [14]; at 100.0 µM 99% | [15]; at 11.0 µM 99% | [15]; at 33.0 µM 99% | [15]; [18] 99% | [15]; at 50.0 µM 96.2% | [15]; at 100.0 µM 99% | [1]; at 11.0 µM 100% | [1]; at 33.0 µM 100% | [1]; [18] 99% | [1]; at 50.0 µM 86.7% | [1]; at 100.0 µM 99% | [2]; at 11.0 µM 99% | [2]; at 33.0 µM 99% | [2]; at 100.0 µM 99% | [3]; [18] 99% | [3]; at 50.0 µM 99.5% | [4]; at 3.7 µM 87% | [4]; at 11.0 µM 99% | [4]; at 33.0 µM 99% | [4]; at 100.0 µM 99% | [5]; [18] 99% | [6]; at 11.0 µM 99% | [6]; at 33.0 µM 99% | [6]; [18] 99% | [6]; at 100.0 µM 99% | [7]; at 11.0 µM 98% | [7]; at 33.0 µM 99% | [7]; at 100.0 µM 99% | [16]; at 11.0 µM 99% | [16]; at 33.0 µM 99% | [16]; at 100.0 µM 99% | [9]; [18] 99% | [9]; at 50.0 µM 91.8% | [10]; at 11.0 µM 99% | [10]; at 33.0 µM 99% | [10]; at 100.0 µM 99%
inactive: [11]; at 1.2 µM 1% | [11]; at 3.7 µM 22% | [12]; at 1.2 µM 1% | [12]; at 3.7 µM 8% | [13]; at 1.2 µM 8% | [13]; at 3.7 µM 48% | [14]; at 1.2 µM -3% | [14]; at 3.7 µM 17% | [15]; at 1.2 µM 1% | [15]; at 3.7 µM 33% | [15]; [17] 56% | [1]; at 1.2 µM 8% | [1]; at 3.7 µM 65% | [1]; [17] 47% | [2]; at 1.2 µM 3% | [2]; at 3.7 µM 37% | [3]; [17] 53% | [4]; at 1.2 µM 0% | [5]; [17] 30% | [5]; at 50.0 µM 63.5% | [6]; at 1.2 µM 0% | [6]; at 3.7 µM 34% | [6]; [17] 30% | [6]; at 50.0 µM 59.9% | [7]; at 1.2 µM -1% | [7]; at 3.7 µM 10% | [16]; at 1.2 µM 2% | [16]; at 3.7 µM 27% | [9]; [17] 43% | [10]; at 1.2 µM 7% | [10]; at 3.7 µM 49%
